Drawing on the supplement of paper PMC10681739, this text covers ETS1 binding intensity and RUNX1 binding intensity for 40 sequences.
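Throughout, for RUNX1 binding intensity (PBM fluorescence), RUNX1 alone: Full-length recombinant human RUNX1 bound to double-stranded 36-bp genomic probes on a high-density microarray, scored as Alexa488 fluorescence per spot via anti-RUNX1 antibody, median of four replicate spots.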

The first test has as its target T1, ETS1 (UniProt P14921).
T1 sequence: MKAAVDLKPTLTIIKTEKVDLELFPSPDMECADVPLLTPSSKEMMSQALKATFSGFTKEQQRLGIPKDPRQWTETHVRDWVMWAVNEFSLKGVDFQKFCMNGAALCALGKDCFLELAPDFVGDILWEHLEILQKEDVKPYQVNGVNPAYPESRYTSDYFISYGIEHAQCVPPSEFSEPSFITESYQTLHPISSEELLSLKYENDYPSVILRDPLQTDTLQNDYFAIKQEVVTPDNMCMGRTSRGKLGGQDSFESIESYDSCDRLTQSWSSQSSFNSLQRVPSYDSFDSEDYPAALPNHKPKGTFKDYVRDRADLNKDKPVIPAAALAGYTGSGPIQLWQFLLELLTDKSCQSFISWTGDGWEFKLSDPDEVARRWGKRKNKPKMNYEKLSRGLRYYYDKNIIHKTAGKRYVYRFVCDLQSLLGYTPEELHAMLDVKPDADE
The test can be described thus: ETS1 binding intensity (PBM fluorescence), ETS1 alone (arbitrary fluorescence units); higher = stronger binding. To be noted: ETS1 concentration 1 nM; RUNX1 concentration 0 nM.
For GAAATTTCCGCTTTCTTTCTGCAGCAGGAACCGCGG, the ETS1 binding intensity amounted to 2670.

Sequence GGCCAGGCAGGAAGTCCCGCGCCACAAGCGGCCGTC showed an ETS1 binding intensity of 3050.

As to GCGCAAGGATCCGGTTTGTTGTGGTGTGGGGAGGGG, the ETS1 binding intensity was 517.

Consider GCGGGCGGAAGTGCCGAGGTTGTACCGCGGCGCTGG, for which the ETS1 binding intensity was 2020.

AGAATCGCATCAGGATGTGGTGAGGGAGCACATTTG came in with an ETS1 binding intensity of 948.

In the case of GTTGCAGGAAACGATGGGTTTTGTGGTATGAACTGC, the ETS1 binding intensity was 813.

Regarding AATCTGAAACAGGAAATAAGTCTGTGGTTGTGTGTT, the ETS1 binding intensity stood at 7070.

CTGTCCCTAGCAGGATGTGGTTTGCACATTGCTGCT had an ETS1 binding intensity of 3220.

The sequence GGCCTCGGCCACATCCGGGTTCCACCGCAGATTCGG registered an ETS1 binding intensity of 1850.

TCATATCCGGCAGGAATGGGTTTTGTGGCTTTGTGC had an ETS1 binding intensity of 752.

The sequence GATTGTTATGTCCGGAAACCGCTTATCAGAGCCCTG came in with an ETS1 binding intensity of 2870.

Sequence TGGCTTTGCAGAAGGAAGCTGTGGTTTCTGGTCTTC yielded an ETS1 binding intensity of 620.

As for AACCATTACAGGATGTGAGATTCAAACCACTAACAG, the ETS1 binding intensity amounted to 2270.

Take AAAGCATTTCCTGCCTTGACTTAACCACAAGACAGG: the ETS1 binding intensity was found to be 1880.

With GGGTCTCCAGGAAGCCACTCACCACAAACTTTGACA, the ETS1 binding intensity is 482.

Consider CCGCTGAGAACAGGATGTGGGTGTCAGGAGGTGAAG, for which the ETS1 binding intensity was determined as 4850.

The sequence CCATGCACAACAGGATGTGGTTAGACAGTCAAAATT displayed an ETS1 binding intensity of 6700.

On to GTAGGGAAGACGGGATGTGGGTTTTCAGCCGTGGCC, for which the ETS1 binding intensity came to 1220.

Turning to TCTAAATCACTTCCTGTTACAGAAACCACAGGCCTG, the ETS1 binding intensity turned out to be 4300.

With GCCAACAGGAAGCTGGAAGCCAACCGCACTGTGTGC, the ETS1 binding intensity amounted to 1190.

With CAGGCTCGCCACAGGGGAAGTGGTTAGGGCGGGTCC, the ETS1 binding intensity was found to be 684.

Sequence GAGTGGGCGGAAATCCGTGCCTGGCAGACCACAAAG had an ETS1 binding intensity of 1320.

AGCTCCACCGGAAACGGCCTGGCCGCAGCCAATCAG came in with an ETS1 binding intensity of 7110.

CTCTCACTTCCCGTGTGAGAAAAACCACAGAAAAGC registered an ETS1 binding intensity of 651.

Regarding CAGCTGACAGGAAGGAGAGAACCACAGACAGTGCGA, the ETS1 binding intensity is 782.

Regarding GGGGGCGGAAGTTTCGGTGCATTGTGGGTTCTCCTG, the ETS1 binding intensity amounted to 1260.

In turn, CGGCAGGCAAGCAGGAAACCGCGAGTGGAGAAAGGG had an ETS1 binding intensity of 1960.

With CTTAGTGTTTGAGGATGTGGGTTTTACAATCAGATC, the ETS1 binding intensity was 845.

AAGAGGAAGTCCCAAATTGCTTTTTAACCACCAACA: the ETS1 binding intensity stood at 522.

TGCGAGGTTGCCAGGAAACCGCGAAGCCGAGGTCCC: the ETS1 binding intensity was determined as 808.

Sequence GGGTTGGGTGCCGGATGCGGTGAGTGAGGTTCTCAT showed an ETS1 binding intensity of 2930.

Take AGCCGCCACTTCCTGTCTCTGCGGGTGCATGCTCTT: the ETS1 binding intensity was found to be 3730.

As to TGTTGTAGGGGAAGTGGTGTGTGGTATTCCTGGGGA, the ETS1 binding intensity was found to be 797.

TTTGCTGCAGAAGGATGTGGTTTATTCAGGTTTGAC: the ETS1 binding intensity was found to be 676.

CCTCAATTTCCTGGCCAGAGAAACCACTGCCTCTCA returned an ETS1 binding intensity of 546.

Turning to TTGATTGGAGCAGGATGTGGTCAGAACAGTATGCAG, the ETS1 binding intensity was found to be 3190.

With CCGGTCCTGACCGGAAGCGGTAACCGTCACTCCTTC, the ETS1 binding intensity came out at 21100.

The sequence CCCACTGCGCCAGGATGTGGTCAGGTCGGTGACGTT yielded an ETS1 binding intensity of 1560.

AGCAGCTGCCAGAGGAAGTCTGCGGTCGGAACAGGC showed an ETS1 binding intensity of 1260.

Regarding AACATCCTGTGTAAAGAGAATTGAATGTGGTTTTCT, the ETS1 binding intensity was determined as 559.

A further test deals with RUNX1 (UniProt Q01196). The test can be described thus: RUNX1 binding intensity (PBM fluorescence), RUNX1 alone (arbitrary fluorescence units); higher = stronger binding. To be noted: RUNX1 concentration 2 nM; ETS1 concentration 0 nM. As for the experimental part: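 Cooperative gcPBM on 36-bp genomic probes with neighbouring ETS1 and RUNX1 sites. Recombinant human RUNX1 (2 nM) was incubated alone or with ETS1 (25 nM) and detected with anti-RUNX1 antibody plus Alexa488 secondary. Values are medians over 4 replicate spots; the RUNX1+ETS1 data were normalised to the RUNX1-only data. The probes sit in constant array flanks that are not printed.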
Sequence of RUNX1 (Q01196 whole entry): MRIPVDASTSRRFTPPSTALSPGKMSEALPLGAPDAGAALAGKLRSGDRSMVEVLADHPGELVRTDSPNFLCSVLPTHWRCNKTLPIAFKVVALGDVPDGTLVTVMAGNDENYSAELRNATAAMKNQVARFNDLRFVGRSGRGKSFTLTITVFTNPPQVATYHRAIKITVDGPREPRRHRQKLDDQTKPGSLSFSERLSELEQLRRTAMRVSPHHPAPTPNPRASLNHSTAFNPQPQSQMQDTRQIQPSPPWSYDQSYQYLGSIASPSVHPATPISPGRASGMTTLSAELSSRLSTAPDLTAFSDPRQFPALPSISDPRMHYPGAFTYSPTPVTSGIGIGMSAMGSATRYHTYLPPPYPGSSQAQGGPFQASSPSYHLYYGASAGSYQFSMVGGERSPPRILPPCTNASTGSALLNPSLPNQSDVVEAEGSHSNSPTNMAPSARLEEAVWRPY
Sequence GAAATTTCCGCTTTCTTTCTGCAGCAGGAACCGCGG came in with an RUNX1 binding intensity of 849.

Sequence GGCCAGGCAGGAAGTCCCGCGCCACAAGCGGCCGTC had an RUNX1 binding intensity of 758.

GCGCAAGGATCCGGTTTGTTGTGGTGTGGGGAGGGG came in with an RUNX1 binding intensity of 814.

As to GCGGGCGGAAGTGCCGAGGTTGTACCGCGGCGCTGG, the RUNX1 binding intensity was determined as 714.

For the sequence AGAATCGCATCAGGATGTGGTGAGGGAGCACATTTG, the RUNX1 binding intensity worked out at 713.

For the sequence GTTGCAGGAAACGATGGGTTTTGTGGTATGAACTGC, the RUNX1 binding intensity amounted to 829.

AATCTGAAACAGGAAATAAGTCTGTGGTTGTGTGTT yielded an RUNX1 binding intensity of 833.

CTGTCCCTAGCAGGATGTGGTTTGCACATTGCTGCT returned an RUNX1 binding intensity of 962.

For the sequence GGCCTCGGCCACATCCGGGTTCCACCGCAGATTCGG, the RUNX1 binding intensity is 819.

The sequence TCATATCCGGCAGGAATGGGTTTTGTGGCTTTGTGC registered an RUNX1 binding intensity of 1670.

With GATTGTTATGTCCGGAAACCGCTTATCAGAGCCCTG, the RUNX1 binding intensity was 861.

For TGGCTTTGCAGAAGGAAGCTGTGGTTTCTGGTCTTC, the RUNX1 binding intensity is 869.

As to AACCATTACAGGATGTGAGATTCAAACCACTAACAG, the RUNX1 binding intensity is 849.

Consider AAAGCATTTCCTGCCTTGACTTAACCACAAGACAGG, for which the RUNX1 binding intensity worked out at 1460.

GGGTCTCCAGGAAGCCACTCACCACAAACTTTGACA: the RUNX1 binding intensity was 1080.

In the case of CCGCTGAGAACAGGATGTGGGTGTCAGGAGGTGAAG, the RUNX1 binding intensity came out at 765.

The sequence CCATGCACAACAGGATGTGGTTAGACAGTCAAAATT returned an RUNX1 binding intensity of 875.

GTAGGGAAGACGGGATGTGGGTTTTCAGCCGTGGCC gave an RUNX1 binding intensity of 730.

Turning to TCTAAATCACTTCCTGTTACAGAAACCACAGGCCTG, the RUNX1 binding intensity was found to be 1220.

The sequence GCCAACAGGAAGCTGGAAGCCAACCGCACTGTGTGC showed an RUNX1 binding intensity of 899.

Regarding CAGGCTCGCCACAGGGGAAGTGGTTAGGGCGGGTCC, the RUNX1 binding intensity was found to be 775.

In the case of GAGTGGGCGGAAATCCGTGCCTGGCAGACCACAAAG, the RUNX1 binding intensity worked out at 765.

The sequence AGCTCCACCGGAAACGGCCTGGCCGCAGCCAATCAG displayed an RUNX1 binding intensity of 806.

CTCTCACTTCCCGTGTGAGAAAAACCACAGAAAAGC gave an RUNX1 binding intensity of 1890.

For CAGCTGACAGGAAGGAGAGAACCACAGACAGTGCGA, the RUNX1 binding intensity is 801.

GGGGGCGGAAGTTTCGGTGCATTGTGGGTTCTCCTG gave an RUNX1 binding intensity of 920.

CGGCAGGCAAGCAGGAAACCGCGAGTGGAGAAAGGG yielded an RUNX1 binding intensity of 1010.

For CTTAGTGTTTGAGGATGTGGGTTTTACAATCAGATC, the RUNX1 binding intensity worked out at 769.

In turn, AAGAGGAAGTCCCAAATTGCTTTTTAACCACCAACA returned an RUNX1 binding intensity of 849.

In the case of TGCGAGGTTGCCAGGAAACCGCGAAGCCGAGGTCCC, the RUNX1 binding intensity was 1120.

Sequence GGGTTGGGTGCCGGATGCGGTGAGTGAGGTTCTCAT had an RUNX1 binding intensity of 917.

For the sequence AGCCGCCACTTCCTGTCTCTGCGGGTGCATGCTCTT, the RUNX1 binding intensity stood at 863.

The sequence TGTTGTAGGGGAAGTGGTGTGTGGTATTCCTGGGGA showed an RUNX1 binding intensity of 811.

TTTGCTGCAGAAGGATGTGGTTTATTCAGGTTTGAC registered an RUNX1 binding intensity of 932.

As for CCTCAATTTCCTGGCCAGAGAAACCACTGCCTCTCA, the RUNX1 binding intensity was found to be 1030.

On to TTGATTGGAGCAGGATGTGGTCAGAACAGTATGCAG, for which the RUNX1 binding intensity was found to be 794.

Sequence CCGGTCCTGACCGGAAGCGGTAACCGTCACTCCTTC gave an RUNX1 binding intensity of 703.

CCCACTGCGCCAGGATGTGGTCAGGTCGGTGACGTT gave an RUNX1 binding intensity of 886.

With AGCAGCTGCCAGAGGAAGTCTGCGGTCGGAACAGGC, the RUNX1 binding intensity amounted to 1410.

In turn, AACATCCTGTGTAAAGAGAATTGAATGTGGTTTTCT showed an RUNX1 binding intensity of 821.
